Screen size: about 320,000 compounds; about 1,300 (0.41%) were called active. Not shown: some 3% with an inconclusive outcome. The rule behind the calls is not given here. A selection follows. Measured potencies and affinities stand elsewhere.
Assay: growth inhibition of non-replicating M. tuberculosis (AID 488890);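 note: plate controls were DMSO cells for no effect and high antibiotic wells for full effect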
Conditions: Mycobacterium tuberculosis non-replicating, at 25 µM, stronger effect = higher value

Compound | inhibition [%]
Brc1ccccc1OCCNCc1ccccc1 | 32.1
Cc1ccc(C)c(OCCCNCc2ccccc2)c1 | 32.5
O=C(Nc1ccc2c(c1)OCO2)c1cccs1 | 21.2
CCc1sc(C(=O)Nc2ccc3c(c2)OCO3)cc1C | 61.2
O=C(N/N=C/c1c(Nc2cccc(C(F)(F)F)c2)nc2ccccn2c1=O)c1ccccc1[N+](=O)[O-] | -6.01
CN(C)c1ccccc1C(=O)c1ccccc1N(C)C | 9.64
O=[N+]([O-])c1ccccc1Oc1cnc2ccccc2n1 | 46.2
Oc1ccc(Cl)cc1C1=NNC(c2cc(Br)cc3c2OCOC3)C1 (stereo unspecified) | 61.3
Oc1ccccc1C1CC(c2cccs2)=NC(c2ccc(Cl)cc2)N1 (stereo unspecified) | 73.4
COC(=O)C1=C(C(=O)OC)[C@@H]2N(Cc3ccccc3)c3ccccc3[C@@]23C[C@@H](C(=O)OC)N(C(=O)c2cccs2)C3=N1 | 21.8
CC1CCc2c(C(=O)NCCCN3CCOCC3)csc2C1 (stereo unspecified) | -0.86
COc1cc(NS(=O)(=O)c2csc(C(N)=O)c2)cc(OC)c1 | 2.46
COc1ccc(C)c2sc(N(CCN(C)C)C(=O)c3ccc4ccccc4c3)nc12 | 28.4
Cc1cc(NC(=O)COC(=O)COc2ccc3c(c2)CCC3)no1 | 10.3
CC(=O)Nc1ccc(NC(=O)COc2ccc3c(c2)CCC3)cc1 | 79.7
CCOc1ccc(NC(=O)COc2ccc3c(c2)CCC3)cc1OC | 66.5
Cc1cccnc1NC(=O)COc1ccc2c(c1)CCC2 | 70.6
Cc1ccc(NC(=O)COc2ccc3oc4c(c3c2)CCCC4)nc1 | 57.5
Cc1ccc(CNC(=O)COc2ccc3c(c2)CCC3)cc1 | 55.2
CC(C)C[C@@H](CSc1ccccc1)N1CCN(CCc2ccccc2)CCC1=O | 31
Fc1cccc(Cl)c1/C=C/c1cnc2ccccc2n1 | 13.9
COc1ccc(-c2noc(CN(C)CCC3CCCCO3)n2)cc1 (stereo unspecified) | 17.2
COC(=O)C1=CN(c2ccc(OC)cc2)C=C(C(=O)OC)C1c1cccc(F)c1 | 26.1
COc1ccc(N2C(=O)CSC2c2cccc(F)c2)cc1 (stereo unspecified) | 1.65

Compound | inhibition [%]
COc1ccccc1N(CC(=O)NCC1CCCO1)C(=O)CCC(=O)Nc1nccs1 (stereo unspecified) | 1.91
Cc1nc2ccccc2c(=O)n1-c1cc(F)ccc1F | 10.4
Nc1ccccc1C#Cc1ccccc1 | 44.7
Nc1ccccc1C(=O)c1ccccc1 | -8.33
COc1ccc(C(=O)Cn2c(NCCO)nc3ccccc32)cc1 | -8.13
CCCCNC(=O)CCn1nc(-c2ccc(C)cc2)c2ccccc2c1=O | 1.93
Cc1cc(C(=O)N/N=C/c2ccc3ccccc3c2)n[nH]1 | -9.05
CCOC(=O)Cn1ccc(NC(=O)c2ccc3c(c2)OCO3)n1 | -2.16
Cc1cccc(Cn2ccc(NC(=O)c3cccnc3)n2)c1 | 31.2
CC1CCCC(C)N1C(=O)COC(=O)c1c[nH]c2ccccc12 (stereo unspecified) | 15.5
O=C(NCCO)c1cc2cc(Cl)cc(Cl)c2oc1=O | 18
COCCNC(=O)c1cc2cc(Br)cc(OC)c2oc1=O | 56
COc1ccccc1/C=C/C(=O)OCCN1C(=O)c2ccccc2C1=O | 2.64
NC(=O)C1CCN(C(=O)NC2CC(=O)N(c3ccc4c(c3)OCCO4)C2)CC1 (stereo unspecified) | -13.4
CCC/C(=N/NC(=O)c1csc(C)c1C)c1ccc(Cl)s1 | 0.55
CC(NC(=O)c1ccco1)C(=O)OCC(=O)c1ccc(Cl)s1 (stereo unspecified) | 13.9
C/C(=N\NC(=O)c1ccc(C(=O)N/N=C(\C)c2ccco2)o1)c1ccco1 | 19.3
C/C(=N\NC(=O)c1ccco1)c1ccc(C(=O)O)s1 | -5.86
O=C(COC(=O)c1ccc(Cl)nc1)NNC(=O)c1ccc(Br)cc1 | 6.9
Cc1ccc(CS(=O)(=O)c2ccc(C(=O)N3CCN(c4ccccn4)CC3)cc2[N+](=O)[O-])cc1 | -16.8
Cc1ccc(C(=O)OC(C)C(=O)NC2CCCCC2C)s1 (stereo unspecified) | -2.95
CC(OC(=O)c1cccs1)C(=O)NC1CCCCC1C (stereo unspecified) | -13.9
COc1ccc(C(CNC(=O)C(Cc2ccccc2)NC(N)=O)N(C)C)cc1 (stereo unspecified) | 3.12
CCNC(=S)NNC(=O)c1ccncc1 | 65.4

Compound | inhibition [%]
CC(C)(C)C(=O)NC(=S)NNC(=O)c1ccncc1 | 71.7
N/C(Cn1cncn1)=N\NC(=O)C(=O)Nc1ccccc1 | 18
Nc1ccc(Br)cc1Br | -19.9
Nc1ccc(Oc2ccc(Br)cc2)cc1 | 60.5
Cc1ccc(/C=N/n2c(C)nc3ccccc3c2=O)s1 | 18.6
Nc1nc2ccccc2n1/N=C/c1ccc([N+](=O)[O-])s1 | 74.1
O=[N+]([O-])c1ccc(O)c(/C=N/n2c(CO)nc3ccccc32)c1 | -11.8
Cc1cc2ncn(/N=C/c3cccnc3)c2cc1C | 55
Cc1cc2ncn(/N=C/c3ccc4c(c3)OCO4)c2cc1C | 64.7
OCc1nc2ccccc2n1/N=C/c1cccs1 | -12
COc1ccc(C(=O)Nc2ccccc2)cc1S(=O)(=O)NCc1ccco1 | -9.46
Cc1ccc(S(=O)(=O)N2CCCC(C(=O)NNCC(=O)Nc3cc(F)ccc3F)C2)cc1 (stereo unspecified) | 11.7
O=C(Nc1nnc(SCc2ccccc2F)s1)C1=COCCO1 | 45.5
CNC(=O)COC(=O)c1ccc([N+](=O)[O-])cc1Cl | 11.7
CCc1cc2ccc(C)cc2nc1SCC(=O)c1ccc(NC(C)=O)cc1 | 12
CC(C)Oc1ccc(NC(N)=O)cc1 | -4.08
Cc1ccc(C(=O)CNc2ccc(Cl)cc2)cc1 | 74.1
CC(C)Oc1ccc(NC(=O)CCC(=O)O)cc1 | -9.1
Cc1ccc(NCC(=O)c2ccc(C)cc2)cc1 | 72.5
Cc1ccc(-c2nnn(CC(=O)N(c3ccccc3)C(C(=O)NCC3CCCO3)c3cccs3)n2)o1 (stereo unspecified) | -3.42
O=C(O)C1C2C=CC(C2)C1C(=O)Nc1nccs1 (stereo unspecified) | -3.04
COc1ccc2c(=O)c(-c3ccccc3C)c(C)oc2c1 | 50.8
Cc1ccc(N2C(=O)C3C4C=CC(CNC(=S)Nc5ccc(F)cc5)(O4)C3C2=O)cc1 (stereo unspecified) | 54.3
COc1ccc(Cl)cc1S(=O)(=O)n1c([N+](=O)[O-])cnc1C | -6.01

Compound | inhibition [%]
O=C(Cc1ccc(Cl)cc1)Nc1ccc(Cl)cn1 | 78.1
Cc1ccc(OCC(=O)Nc2ccc([N+](=O)[O-])cn2)cc1C | -14.3
Cc1ccc(OCC(=O)NC(=S)Nc2cccc(C)n2)cc1 | 7.91
O=C(COC(=O)CCOc1ccccc1)Nc1ccc(Cl)cn1 | 79.6
O=C(COC(=O)COc1ccccc1)Nc1ccc(Cl)cn1 | 22.1
Cc1ccc(NC(=O)Cc2ccc(Cl)cc2)nc1 | 27.8
O=C(Cc1ccc([N+](=O)[O-])cc1)Nc1ccc(Br)cn1 | -0.37
COc1ccc(OCC(=O)Nc2cccc(NC(=O)COc3ccc(OC)cc3)n2)cc1 | -11.7
COc1ccc(-c2nnc(NC(=O)c3cc(C)on3)s2)cc1 | 71.9
O=C(OCc1cc(Cl)cc2c1OCOC2)c1cccnc1Cl | 14.6
CC(C)CCNc1nc(N)c([N+](=O)[O-])c(NCCO)n1 | -5.48
CCOc1cc(C2C(C(=O)c3ccco3)=C(O)C(=O)N2CCc2ccccc2)ccc1O (stereo unspecified) | 29.2
COc1ccc(C2=NOC(Cn3nc(-c4ccccc4)cc3C(=O)NCc3cccc(Br)c3)C2)cc1 (stereo unspecified) | -12.8
Cn1c(N2CCCCC2)cc(=O)n(C)c1=O | -10.1
CCOC(=O)C1CCCN(C2CC(=O)N(c3ccccc3)C2=O)C1 (stereo unspecified) | 30.8
COC(=O)[C@@H]1C[C@@H]2CC[C@@H](O)C[C@@H]2N1Cc1ccccc1OS(=O)(=O)c1ccc(C)cc1 | 26.6
Cc1cccc(-c2noc(CCCC(=O)NCC3CCCO3)n2)c1 (stereo unspecified) | 16.8
O=C(c1cccc(S(=O)(=O)NCc2ccccc2)c1)N1CCN(c2ccccc2)CC1 | 17.1
Cc1ccn2c(=O)nc(SCC(=O)Nc3ccc4c(c3)OCO4)nc2c1 | 25.1
O=C(COc1ccc(Cl)cc1Cl)Nc1ccc(Cl)cn1 | 61
Cc1ccc(C(=O)OCC(=O)Nc2ccc(Cl)cn2)s1 | 35.7
O=C(COC(=O)c1ccc([N+](=O)[O-])cc1)Nc1ccc(Cl)cn1 | 34.3
O=C(COc1ccccc1Cl)Nc1ccc(Cl)cn1 | 29.8
c1ccc(-c2nnc(OCC3CCCO3)c3ccccc23)cc1 (stereo unspecified) | 4.74

Compound | inhibition [%]
CCOc1ccc(C(=O)N/N=C/c2ccc(SC)cc2)cc1 | 7.39
COc1ccc(Br)cc1S(=O)(=O)N1CCN=C1c1ccccc1 | 9.49
CCOC(=O)c1c[nH]c2c(C)ccc(Cl)c2c1=O | 5.99
O=C(/C(=C/O)N=Nc1ccccc1)c1cccs1 | 29.9
Cc1cccc(N=N/C(=C\O)C(=O)c2cccs2)c1 | 23.2
CC1CCN(C(=O)CCCNC(=O)Cn2cnc3sc4c(c3c2=O)CCCC4)CC1 | -3.59
Cc1onc(-c2c(F)cccc2Cl)c1C(=O)NCCc1ccncc1 | -2.23
O=C(NCc1cccc2[nH]ccc12)C1CCC(=O)N(CCc2ccc(Cl)cc2)C1 (stereo unspecified) | 14.7
CN1C[C@@H]2C[C@@H](C3=Cc4cc(Cl)ccc4OC3)N3CCC[C@@]23C1=O | 8.63
CN(CC(=O)Nc1ccccc1N1CCOCC1)CC(=O)Nc1ccc(F)c(F)c1F | 7.73
CCCC(=O)NC(Nc1ccc(S(=O)(=O)Nc2cc(C)on2)cc1)(C(F)(F)F)C(F)(F)F | 69.8
O=C(N/N=C/c1ccc2c(c1)OCO2)C1COc2ccccc2O1 (stereo unspecified) | 69.6
CC(/C=C/c1ccc2c(c1)OCO2)=N\NC(=O)C(O)c1ccccc1 (stereo unspecified) | -1.85
CC(/C=C/c1ccccc1F)=N\NC(=O)C(C)C | 13.2
C/C(=N/NC(=O)c1ccccc1)C(=O)O | 21.7
CC(/C=C/c1ccccc1)=N/NC(=O)CNC(=O)c1ccc2c(c1)OCO2 | -0.44
CC(/C=C/C=C/c1ccccc1)=N/NC(=O)c1ccc2c(c1)OCCO2 | 11.1
O=C(COc1cc(F)ccc1[N+](=O)[O-])Nc1cccc(S(=O)(=O)NC2=NCCC2)c1 | -15.8
C=CCSc1nccc(=O)[nH]1 | 17.7
COc1ccc(CCNC(=O)NC(C(F)(F)F)C(F)(F)F)cc1OC | -0.6

From PubChem BioAssay AID488890 (Southern Research Specialized Biocontainment Screening …, 2010)
